This test concerns HepG2. In words: GSK_TCMDC: Percent inhibition of human HepG2 cell line. Test compounds present at 10uM. In kind it is functional.
On to `COc1ccc(C2CC(c3ccccc3)=NN2C(=O)c2ccc(Br)o2)cc1` (stereo not given), for which the Inhibition (usually the change of the read-out against control, counted positive when it falls) amounted to 6%.
The result for `CC1(C)N=C(N)N=C(NOCc2ccc(Cl)c(Cl)c2)N1` reads 5%; that for `Fc1cccc(COc2ccc(Nc3ncnc4sc(C#CCNC5CCCC5)cc34)cc2Cl)c1`, 3%.
Under `O=C(Nc1ccc(Br)cc1)N1CCC(n2c(-c3ccccc3)nc3cccnc32)CC1` stands 36%; under `COc1ccc(-c2ccc(NC(=O)c3cccc(C#N)c3)cc2)cc1CN1CCN(C)CC1.O=C(O)C(F)(F)F`, 26%.
In turn, `CC1(C)NC(N)=NC(=N)N1OCc1cc(Cl)c(Cl)cc1CON1C(=N)N=C(N)NC1(C)C` displayed an Inhibition of 36%.
The result for `CCCCN(CCCC)C(=O)CC(O)c1cc2c(Cl)cc(Cl)cc2c2cc(C(F)(F)F)ccc12` (stereo not given) reads 0%; that for `COc1ccc(NC(=O)/C=C/c2ccccc2Cl)cc1OCCN1CCC(NCc2ccccc2)CC1`, 28%.
The result for `O=C(/C=C/c1ccc(Cl)c(Cl)c1)NCCCCCN1CCC(CCNC(=O)c2snnc2-c2ccccc2)CC1` reads 54%.
Under `COCCOc1nc(N)nc2ncc(Cc3cc(OC)ccc3OC)c(C)c12` stands 61%; under `CCNc1cc(C)nc(Nc2ccc(NC(=O)c3ccccc3Br)cc2)n1`, 46%.
`CC1CCCCN1CCCNC(=O)c1cccc(-c2cc3cc(Cl)c(Cl)cc3[nH]2)c1.O=C(O)C(F)(F)F` (stereo not given) yielded an Inhibition of 22%.
For `Nc1ccc(-c2ccc3ccnc(N)c3c2)cn1.O=C(O)C(F)(F)F`, the Inhibition came to 43%.
Under `CC(C)c1ccc(CN2CCCCC(NC(=O)c3cc(-c4cccc(F)c4)cs3)C2)cc1.O=C(O)C(F)(F)F` (stereo not given) stands 6%; under `O=C(/C=C/c1ccc(C(F)(F)F)cc1)NCCCCCN1CCCN(C(=O)Nc2cccc(Cl)c2)CC1`, 16%; under `COc1ccc(CC2(c3ccc(F)cc3)N=C(N)N(CCCc3ccc4c(c3)OCO4)C2=O)cc1.O=C(O)C(F)(F)F` (stereo not given), 60%.
The result for `CN1CCN(c2cc3c(cc2Cl)CCN3C(=O)Nc2ccc(NC(=O)c3ccc(C(F)(F)F)cc3)cc2)CC1.Cl` reads 98%; that for `Cc1[nH]c(C)c(-c2cccc(-c3ccc(OC(F)(F)F)cc3)c2)c(=O)c1Br`, 45%; that for `C=CCn1c(SCc2c(C)noc2C)nc2scc(-c3cccs3)c2c1=O`, 13%.
Under `COc1cccc(-c2cnc(N)c(-c3nc4ccc(C(F)(F)F)cc4[nH]3)c2)c1.Cl` stands 5%.
Turning to `COCCCn1c(=N)c(C(=O)NCCc2ccc(OC)cc2)cc2c(=O)n3cccc(C)c3nc21`, the Inhibition amounted to 18%.
`O=C(c1ccccc1)N1CCC(CN2CCOC(c3ccccc3)(c3ccccc3)C2)CC1` yielded an Inhibition of 14%.
The result for `Cc1ccccc1C1CCN(C2CCC(NC(=O)/C=C/c3ccc(F)cc3)CC2)CC1` (stereo not given) reads 61%; that for `CC(C)n1ncc2c(C(=O)N3CCCC4CCCCC43)cc(C3CC3)nc21` (stereo not given), 7%; that for `Cc1ccccc1C1CCN(C2CCC(NC(=O)C3=Cc4cc(Cl)ccc4OC3)CC2)CC1` (stereo not given), 51%.
In the case of `CC(=O)Nc1ccc(OCCN(Cc2ccccc2C(F)(F)F)c2ccc(C#N)c(C(F)(F)F)c2)c(Cl)c1`, the Inhibition is listed as 0%.
Under `CCn1c(-c2nonc2N)nc2c(-c3cccc(Cl)c3)ncc(OCCCNCc3cnc(C)nc3N)c21.O=C(O)C(F)(F)F` stands 21%.
Under `CN(C)c1cc(NC(=O)Nc2ccc(SC(F)(F)F)cc2)c2ccccc2n1` stands 22%; under `Cc1cccc2nc(-c3ccc(-c4cccc(CNCC5CCCO5)c4)cc3)[nH]c12.O=C(O)C(F)(F)F` (stereo not given), 18%.
Under `N#CCCn1nc(-c2ccc(Cl)cc2)c2c(c1=O)CCCC2` stands 0%.
`CCN(CC)C(=O)c1cccc(C=Cc2ccc(-c3c(C)[nH]c(C)c(Cl)c3=O)cc2)c1` showed an Inhibition of 9%.
Under `Cc1onc(-c2ccccc2Cl)c1C(=O)Nc1cc(Cl)c(Cl)cc1Cl` stands 3%; under `Cn1nccc1C(=O)NCCNCc1ccc(-c2cccc(-c3nc4ccccc4[nH]3)c2)cc1.O=C(O)C(F)(F)F`, 35%.
Under `COc1cc(CN/C(=N/c2ccc(-c3ccccc3)cc2)Nc2ccc(C#N)cc2O)cc(OC)c1` stands 0%; under `CC(C)(C)c1ccc(-c2csc(NC(=O)CC(c3ccccc3)c3ccccc3)n2)cc1`, 3%; under `CC1(C)C(=O)Nc2ccccc2N1C(=O)CN1CCN(c2ccccc2O)CC1`, 7%.
Under `Cc1cccc2nc(-c3ccc(-c4ccc(CN5CCN(C6CCN(C)CC6)CC5)cc4)s3)[nH]c12.O=C(O)C(F)(F)F` stands 97%; under `Cn1cnc(CCNC(=O)c2ccc(-c3cccc(-c4nc5ccccc5[nH]4)c3)cc2)c1`, 1%; under `COc1ccc(Cl)cc1N1CCN(CCCNC(=O)c2ccc(-c3nc4cc(Cl)c(F)cc4[nH]3)cc2)CC1`, 3%.
Compound `CN(C)c1cc(NC(=O)Nc2ccccc2)c2ccccc2n1` registered an Inhibition of 11%.

Values taken from ChEMBL document CHEMBL1157539, “Thousands of chemical starting points for antimalarial lead identification” (Nature, 2010).
